The results in this text go back to PubChem BioAssay AID463173 (ICCB-Longwood Screening Facility, Harvard Medical School, 2010).

The campaign covered roughly 52,000 compounds. About 4,300 (8.3%) were called active. Only a selection was taken, and actives are over-represented in it overall. Unmarked numbers belong to inactive results. No stated cut-off is given here; in the data, active means survival mostly below about 52% (no sharp cut-off); inactive means mostly above about 56%.

In this assay the test system is DeltatarO mutant. Kind of assay: growth inhibition of S. aureus wild type versus tarO mutant, primary screen, teichoic acid synthesis inhibitors, RN4220, OD600 (AID 463173). The conditions noted are these: OD600, 18 h, stronger effect = lower value, screened at 18.75 µg/mL (by protocol).
As for `Cc1nc2nc(SCC(=O)O)nn2c(C)c1Cc1c(F)cccc1Cl`, the survival was 93%. The same measure for `CCN(Cc1ccccc1)C(=O)c1nn(-c2ccc(OC)cc2)c(=O)c2c1c1ccccc1n2C`: 68%. With `CCOC(=O)COc1ccc(C2C(C(=O)OC)=C(C)NC3=C2C(=O)c2ccccc23)cc1Cl` (stereo not drawn), the survival was 119%. For `COc1ccccc1-c1noc(-c2ccc(NCCc3ccccc3)c([N+](=O)[O-])c2)n1`, the survival was 37% (active). The same measure for `COc1ccc(OC)c(NC(=O)Nc2cccc(OCc3cc(=O)n4cc(C)ccc4n3)c2)c1`: 101%; for `CCOc1cc(Cn2c(-c3ccc(O)c(OCC)c3)nc3ccccc32)ccc1O`: 73%; for `O=C(c1ccccc1)c1ccc2nc(Nc3cc(Cl)ccc3O)c3nncn3c2c1`: 118%. To `CCc1ccc2[nH]c(=O)c(CN(CCCN3CCOCC3)C(=S)NC)cc2c1` belongs 88%; to `CCc1ccc(NC(=O)CSc2nccn2-c2ccc(OC)cc2)cc1`, 107%. The same measure for `Cc1cc(C)cc(C(=O)Nc2c(C(=O)Nc3ccccc3F)oc3ccccc23)c1`: 80%; for `CCOCCCNC(=O)c1ccc2c(c1)NC(=O)C(CS(=O)(=O)Cc1ccc(F)cc1Cl)N2` (stereo not drawn): 88%; for `Cc1ccc(NC(=O)CN2C(=O)C(C)(C)c3cc(S(=O)(=O)N4CCCCC4)ccc32)c(Br)c1`: 67%. For `COc1ccc2c(c1)c1c(c(=O)n(-c3ccccc3)c(=O)n1CC(=O)NCc1ccc(C)cc1)n2C`, the survival was 83%. As for `COc1ccc(CCC(=O)NCc2ccc3c(c2)CCN3C(=O)c2ccc(C)cc2)cc1`, the survival was 75%. With `COc1nnc(-c2ccc(N3CCCCC3)c(NC(=O)c3ccc(Cl)cc3)c2)c2ccccc12`, the survival was 107%. To `COc1ccccc1-c1nc(SCC(=O)c2ccc(Cl)cc2)n[nH]1` belongs 175%; to `Cc1cc(C)nc(N(C#N)Cc2ccccc2)n1`, 100%. Take `CCc1ccc(C2CC(=O)c3c([nH]c(C(=O)OC4CCCC4)c3C)C2)cc1` (stereo not drawn): the survival was 97%. `Cc1ccccc1-c1nc2cc(NC(=O)Cc3ccc(Cl)cc3)ccc2o1`: the survival was 66%. The same measure for `CCOC(=O)Cn1nnc(-c2ccccc2)n1`: 95%; for `CCn1cc(S(=O)(=O)c2ccc(C)cc2)c(=O)c2cc(F)c(N3CCCCCC3)cc21`: 90%; for `CCCSc1nnc2c(n1)OC(c1sccc1C)Nc1ccccc1-2` (stereo not drawn): 79%. To `CC(=O)Nc1ccc(NC(=O)c2cc(=O)c3ccccc3o2)cc1` belongs 59%; to `COc1ccc(C2=C(Nc3ccc(C)c(C)c3)c3ccccc3C2=O)cc1`, 93%; to `O=c1[nH]c(C2CCCNC2)nc2c1nnn2Cc1ccccc1` (stereo not drawn), 98%. With `COc1ccc(NC(=O)Cn2c(=O)n(Cc3nc(C)no3)c(=O)c3cc4c(cc32)OCO4)cc1`, the survival is 99%.

With `CCOC(=O)C1CCCN(c2c(C(=O)c3ccc(C)cc3)cnc3ccc(OCC)cc23)C1` (stereo not drawn), the survival was 10% (active). Consider `Clc1ccc(CSc2nncn3c2cc2occc23)cc1`, for which the survival is 47%.

Take `CCn1c(CN2CCC(C)CC2)nc2cc(NC(=O)c3ccc([N+](=O)[O-])cc3)ccc21`: the survival is 86%.

`Cc1ccc(-c2noc(-c3ccc(NCc4cccnc4)c([N+](=O)[O-])c3)n2)cc1`: the survival is 104%. To `Cc1ccccc1NC(=O)Cn1c(=O)n(Cc2ccc3c(c2)OCO3)c(=O)c2ccccc21` belongs 97%. The same measure for `CCCOc1cccc(C(=O)Nc2cc(-c3nc4ccccc4[nH]3)ccc2C)c1`: 56% (active); for `COc1ccc(CNC(=O)c2cnc(N3CCOCC3)c3ccccc23)cc1`: 70%; for `COc1ccc(-c2noc(-c3ccc(N4CCN(c5ccc(OC)cc5)CC4)c([N+](=O)[O-])c3)n2)cc1`: 47%.

For the compound `COc1cccc(C(=O)CN2CCN(S(=O)(=O)c3ccc(Cl)cc3)CC2)c1`, the survival is 74%. To `CCc1ccc(C(=O)c2cn(CC(=O)Nc3ccc4c(c3)OCCO4)c3ccc(C)cc3c2=O)cc1` belongs 57% (active); to `CCC(CC)C(=O)Nc1nnc(S(=O)(=O)N2CCc3ccccc32)s1`, 73%; to `COc1ccc(CNc2nc(-c3ccc(OC)cc3)cc(C(F)(F)F)n2)cc1`, -2% (active). As for `Cc1cc(C)cc(N(CC(=O)NCc2ccco2)C(=O)c2snc(C(N)=O)c2N)c1`, the survival was 93%. To `CCc1cc(=O)[nH]c(SCc2nc(-c3ccc(C(F)(F)F)cc3)no2)n1` belongs 32% (active); to `CCN(CC)c1ccc(-c2nc(-c3ccccc3C)no2)cc1[N+](=O)[O-]`, 68%; to `COc1ccc(-n2ccnc(NCc3cccs3)c2=O)cc1OC`, 85%. The same measure for `NC(=O)CN1CCN(Cc2ccc3c(c2)OCO3)CC1`: 76%; for `Cc1nn(-c2ccccc2)c2sc(C(=O)N(CC(=O)NC3CCCC3)C3CC3)cc12`: 78%; for `COc1ccc(Cc2nnc(NC(=O)c3cccs3)s2)cc1OC`: 100%. To `C[n+]1ccn(CC(=O)c2ccccc2)c1` belongs 78%; to `CCCCNc1nc2c(c(=O)n(Cc3ccccc3)c(=O)n2C)n1C`, 66%; to `Cc1ccc(NC(=O)C2CCN(S(=O)(=O)c3ccc4c(c3)CCCC(=O)N4)CC2)cc1N(C)C`, 120%. `COc1ccccc1N1CCN(S(=O)(=O)c2ccc(S(=O)(=O)NC3CCCC3)cc2)CC1`: the survival was 55% (active). To `Cc1ccc(C(=O)Nc2ccc(Br)cc2)cc1S(=O)(=O)NCc1ccccc1` belongs 83%. `Cc1ccc(OCCCCn2nnc3sc4c(c3c2=O)CCCC4)cc1`: the survival was 48% (active). On to `Fc1ccc(-n2ncc3c(Nc4cccc(Cl)c4)ncnc32)cc1`, for which the survival was 67%. To `Cc1ccc(-c2ccc(=O)n(CC(=O)Nc3cccc(C#N)c3)n2)cc1` belongs 112%. In the case of `COc1cccc(NC(=O)CSCc2cc(=O)c3ccc(C)c(C)c3[nH]2)c1`, the survival is 74%. To `CCn1cnc2cc(NCc3ccc(N(C)C)cc3)ccc21` belongs 72%; to `CN(C)c1ccc(-c2nc3ccccn3c2Nc2ccc3c(c2)OCCO3)cc1`, 81%; to `COc1cccc(NC(=O)Cc2csc(COc3cccc(C)c3)n2)c1`, 72%. The same measure for `COc1ccccc1Cn1c(C2CC(=O)N(c3ccccc3OC)C2)nc2ccccc21` (stereo not drawn): 49%; for `CC(C)c1ccc(CN(C(=O)c2cc3ccccc3oc2=O)C2CCS(=O)(=O)C2)cc1` (stereo not drawn): 51%; for `COc1ccc(C2CC(=O)Nc3cc4c(cc32)OCO4)c(OC)c1` (stereo not drawn): 80%. With `CCOc1ccc(CNC(=O)Cc2ccc(NC(=O)N3CCCCc4ccccc43)cc2)cc1OC`, the survival is 85%. On to `COc1cc(OC)c(NC(=O)N2CC=C(c3c[nH]c4ccccc34)CC2)cc1Cl`, for which the survival was 75%. In the case of `CCN1CCN(CCCNC(=O)c2cc3c(=O)n(C)c4ccccc4c3s2)CC1`, the survival is 79%.

For the compound `Cn1nnc2c(N3CCN(c4ccc(F)cc4)CC3)ncnc21`, the survival is 99%. To `CCOC(=O)c1ccccc1NC(=O)CN1C(=O)CC(c2ccco2)Sc2ccccc21` (stereo not drawn) belongs 72%; to `CCOc1ccc(CN(C(=O)c2cc(=O)c3cc(Cl)ccc3o2)C2CCS(=O)(=O)C2)cc1` (stereo not drawn), 104%; to `Cn1nnc2c(NCc3ccc(Cl)cc3)ncnc21`, 81%. In the case of `O=C(Cc1ccccc1)Nc1cc(-c2nc3cc(Cl)ccc3o2)ccc1Cl`, the survival was 68%. The same measure for `CSc1ccc(CCNC(=O)C(C)n2nc(C)c3c(C)n(-c4ccccc4)nc3c2=O)cc1` (stereo not drawn): 46% (active). To `Cc1ccc(-c2noc(CN(C3CCCCC3)S(=O)(=O)c3ccc(C)cc3)n2)cc1` belongs 62%. To `COc1cccc(NC(=O)C(=O)NCCc2csc(-c3ccc(C(F)(F)F)cc3)n2)c1` belongs 94%; to `Cc1cc(-c2ccc(C)c(S(=O)(=O)NCCc3ccc(S(N)(=O)=O)cc3)c2)on1`, 92%.

`O=C(Cn1ccc2cc(S(=O)(=O)N3CCCCCC3)ccc21)NCCc1ccccc1Cl`: the survival is 88%. To `CCCSc1ncc(Cl)c(C(=O)Nc2nc3ccc(C)cc3s2)n1` belongs 49% (active); to `CC1C(=O)Nc2ccc(S(=O)(=O)Nc3ccccc3Br)cc2NC1=O` (stereo not drawn), 90%; to `COc1cc(NC(=O)Cn2nc(C(F)(F)F)c3c2CCC3)cc(OC)c1OC`, 130%. Regarding `CC1CCC(NC(=O)CCc2cn(Cc3ccccc3Cl)c3ccccc23)CC1` (stereo not drawn), the survival was 51% (active). To `CCCC(O)c1nc2ccccc2n1CCCOc1ccc(Cl)cc1` (stereo not drawn) belongs 65%; to `COc1ccc(CNC(=O)C(C(C)C)N2Cc3ccccc3C2=O)cc1` (stereo not drawn), -5% (active); to `CCCCCOc1ccc(NC(=O)Cc2csc(C)n2)cc1`, 44%. The same measure for `COc1ccc(C2CC(=O)c3cnc4c(-c5ccccc5)c(C)nn4c3C2)cc1OC` (stereo not drawn): 54%; for `CC(C)c1ccc(OCC(=O)NC(Cc2c[nH]c3ccccc23)C(=O)O)cc1` (stereo not drawn): 42% (active).

Take `Nc1nn(-c2ccccc2)nc1C(=O)OCc1ccc(Cl)cc1`: the survival was 44% (active). To `Fc1cccc(Cl)c1Cn1c(-c2cccs2)nc2ccccc21` belongs 21% (active). With `O=S(=O)(NCc1ccc(F)cc1)c1ccc2[nH]c3c(c2c1)CCCC3`, the survival was -1% (active). Consider `COc1ccc(OC)c(NC(=O)Cc2c(C)n(C(=O)c3ccc(Cl)cc3)c3ccc(OC)cc23)c1`, for which the survival is 74%. On to `CCOC(=O)c1c(-c2ccc(C)cc2)csc1NC(=O)c1cc(=O)c2cc(Cl)ccc2o1`, for which the survival is 116%. As for `COc1ccccc1NC(=O)c1cnn(-c2ccccc2)c1-n1cccc1`, the survival is 93%.
